The source of these data is PubChem BioAssay (EPA / NIEHS).

The nature of assay [1]: TOX21_p53_BLA_p2_viability: Viability Assessment in the Tox21 HCT-116 p53 Agonism Beta-lactamase Assay, Phase 2 (AID 2283591).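 Also: compound exposure lasted 16 h at 37 °C; actives lower the ATP signal meaning cytotoxicity.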 In short, it runs like this:
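Cytotoxicity readout: CellTiter-Glo ATP luminescence, 30 min at room temperature, after the beta-lactamase read. Cells were HCT116 exposed 16 h at 37C to compounds pin-transferred at 217-fold dilution from DMSO stocks.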

The nature of assay [2]: TOX21_p53_BLA_p3_viability: Viability Assessment in the Tox21 HCT-116 p53 Agonism Beta-lactamase Assay, Phase 3 (AID 2283593).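 Also: cells exposed to compound for 16 h before reading.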 The method in brief: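 Cellular ATP was quantified by CellTiter-Glo luminescence, read after 30 min at room temperature. Beforehand, HCT116 cells (4000/well) received compound 5 h post-seeding, 217-fold diluted from DMSO, then incubated 16 h at 37C.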

A short description of assay [3]: TOX21_p53_BLA_p4_viability: Viability Assessment in the Tox21 HCT-116 p53 Agonism Beta-lactamase Assay, Phase 4 (AID 2283597).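 Also: hits lower the luminescence signal meaning cytotoxicity.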 In short, it runs like this:
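Cytotoxicity as reduced cellular ATP (CellTiter-Glo luminescence, 30 min room temperature), measured in the same wells following the CCF4 FRET p53 reading. Human HCT-116 cells received compounds in DMSO (217-fold dilution) for 16 h.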

A short description of assay [4]: TOX21_p53_BLA_p5_viability: Viability Assessment in the Tox21 HCT-116 p53 Agonism Beta-lactamase Assay, Phase 5 (AID 2283600). In short, it runs like this: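 Viability came from CellTiter-Glo ATP luminescence, read after 30 min at room temperature. Before this, HCT-116 p53-bla cells (4000/well) had 16 hours of compound exposure at 37C, with DMSO stocks diluted 217-fold on transfer.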

Assay [5] is described as follows: Tanguay_ZF_120hpf_YSE_legacy: (Legacy) Oregon State University Tanguay Lab 120 Hour Post-fertilization zebrafish Assay for Yolk Sac Edema (AID 2283634).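 As to AC50: actives raise the incidence of yolk sac edema above the DMSO baseline.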 The method in brief: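 Presence or absence of yolk sac edema was recorded at 120 hpf in surviving larvae. These were wild-type Tropical 5D embryos, chorion removed at 4 hpf, held in static exposure at 28C from 6 hpf with 0.64% DMSO vehicle.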

Assay [6] can be described thus: Tanguay_ZF_120hpf_AXIS_legacy: (Legacy) Oregon State University Tanguay Lab 120 Hour Post-fertilization zebrafish Assay for Body Axis Malformation (AID 2283635).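 As to AC50: potency for an increased fraction of larvae scored with body axis malformation.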 The method in brief: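 Binary scoring of axis defects at 120 hpf under brightfield, fitted positive versus DMSO. Tropical 5D embryos, chorion removed by pronase at 4 hpf, were singly exposed in sealed, dark plates at 28C from 6 hpf; DMSO 0.64% final.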

Assay [7] can be described thus: Tanguay_ZF_120hpf_EYE_legacy: (Legacy) Oregon State University Tanguay Lab 120 Hour Post-fertilization zebrafish Assay for Eye Malformation (AID 2283636).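 Also: binary presence or absence of eye malformation scored by brightfield in 120 hpf larvae.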 The method in brief:
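Binary brightfield scoring of eye defects at 120 hpf after static exposure from 6 hpf of single pronase-dechorionated wild-type embryos (28C, 0.64% DMSO). Non-mortality endpoints omitted where embryos died; fit vs DMSO.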

The nature of assay [8]: Tanguay_ZF_120hpf_JAW_legacy: (Legacy) Oregon State University Tanguay Lab 120 Hour Post-fertilization zebrafish Assay for Jaw Malformation (AID 2283638).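 As to AC50: active means more embryos with jaw malformation than DMSO controls.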 The method in brief:
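Binary jaw-malformation call at 120 hpf by brightfield microscopy. Embryos (Tropical 5D strain, chorion removed at 4 hpf) were dosed statically at 6 hpf, one per well, at 28C with 0.64% DMSO. Embryos that died were not scored.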

A short description of assay [9]: Tanguay_ZF_120hpf_OTIC_legacy: (Legacy) Oregon State University Tanguay Lab 120 Hour Post-fertilization zebrafish Assay for Otic Vesicle Malformation (AID 2283639). In short, it runs like this:
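Binary scoring of otic vesicle defects at 120 hpf in zebrafish (Tropical 5D) held under static exposure at 28C, sealed and shaded, with final DMSO 0.64%. Embryos dying by 24 or 120 hpf excluded; fitted positively against DMSO.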

A short description of assay [10]: Tanguay_ZF_120hpf_PE_legacy: (Legacy) Oregon State University Tanguay Lab 120 Hour Post-fertilization zebrafish Assay for Pericardial Edema (AID 2283640).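 As to AC50: potency for increased incidence of pericardial edema versus DMSO baseline.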 In short, it runs like this:
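Scoring was binary, by brightfield microscopy at 120 hpf, and skipped where mortality occurred. Wild-type embryos were kept under sealed, foil-covered static exposure at 28C in 0.64% (vol/vol) DMSO.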

Assay [11] is described as follows: Tanguay_ZF_120hpf_SOMI_legacy: (Legacy) Oregon State University Tanguay Lab 120 Hour Post-fertilization zebrafish Assay for Somite Malformation (AID 2283647). The method in brief:
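Binary somite-defect scoring at 120 hpf, omitted for embryos that died, in wild-type (Tropical 5D) zebrafish with chorion removed by pronase at 4 hpf; static exposure began 6 hpf, single embryos per well, 28C, 0.64% DMSO; fitted positive versus DMSO.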

The nature of assay [12]: Tanguay_ZF_120hpf_PFIN_legacy: (Legacy) Oregon State University Tanguay Lab 120 Hour Post-fertilization zebrafish Assay for Pectoral Fin Malformation (AID 2283648).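 Also: each larva judged yes or no for fin defect by brightfield with dead larvae skipped.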 In short, it runs like this:
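Pectoral fin malformation was recorded as a binary endpoint at 120 hpf in wild-type Tropical 5D larvae, which had been dechorionated and exposed statically from 6 hpf at 28C in 0.64% DMSO. Dead embryos were excluded.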

The nature of assay [13]: Tanguay_ZF_120hpf_CFIN_legacy: (Legacy) Oregon State University Tanguay Lab 120 Hour Post-fertilization zebrafish Assay for Caudal Fin Malformation (AID 2283649). The method in brief:
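Binary brightfield scoring of caudal fin defects at 120 hpf after static, light-shielded exposure at 28C from 6 hpf. Tropical 5D embryos, chorion removed with pronase at 4 hpf, final DMSO 0.64%.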

The target of assay [14] is Cellular tumor antigen p53 (Homo sapiens) (UniProt P04637). Briefly: TOX21_p53_BLA_p3_ratio: Tox21 HCT-116 p53 Agonism Beta-lactamase Assay, Ratio, Phase 3 (AID 2283596). In short, it runs like this:
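Cells were seeded at 4000/well, rested 5 h at 37C, then dosed with DMSO compound solutions (217-fold dilution) for 16 h. CCF4-AM substrate was loaded for 2 h at room temperature, and the 460/530 nm emission ratio was fitted for gain of signal versus DMSO.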

Assay [15] shares this target. As to the kind of experiment: TOX21_p53_BLA_p5_ratio: Tox21 HCT-116 p53 Agonism Beta-lactamase Assay, Ratio, Phase 5 (AID 2283599). In short, it runs like this: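 Beta-lactamase reporter ratio (blue 460 nm over green 530 nm, 405 nm excitation) after 2 h CCF4-AM loading, in HCT-116 cells exposed 16 h at 37 C to compounds pinned at 217-fold dilution. Increases relative to DMSO baseline scored.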

For assay [16] the target is unchanged. Briefly: TOX21_p53_BLA_p4_ratio: Tox21 HCT-116 p53 Agonism Beta-lactamase Assay, Ratio, Phase 4 (AID 2283601). In short, it runs like this: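 Signal is the blue/green (460nm/530nm) ratio of cleaved versus uncleaved CCF4-AM substrate, read after 2 h substrate loading. Cells were HCT116 carrying the p53-responsive beta-lactamase reporter, dosed 16 h at 37C, 5% CO2; CellTiter-Glo measured in parallel.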

Assay [17] in a line: Tanguay_ZF_120hpf_BRAI_legacy: (Legacy) Oregon State University Tanguay Lab 120 Hour Post-fertilization zebrafish Assay for Brain Malformation (AID 2283641). In short, it runs like this: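 Binary brightfield scoring of brain malformation at 120 hpf in Tropical 5D larvae held under static exposure at 28C (0.64% v/v DMSO), non-mortality endpoints skipped if dead. Positive control: 5uM trimethyltin chloride; fit versus DMSO.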

Assay [18] in a line: Tanguay_ZF_120hpf_MORT_legacy: (Legacy) Oregon State University Tanguay Lab 120 Hour Post-fertilization zebrafish Assay for Mortality (AID 2283633).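 As to AC50: fitted as increase in binary mortality versus DMSO negative control.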 The method in brief: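 Static waterborne exposure from 6 to 120 hpf at 28C of single dechorionated wild-type (5D) embryos per well, 0.64% DMSO final. Death recorded present/absent by brightfield at 24 and 120 hpf.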
A short description of assay [19]: Tanguay_ZF_120hpf_SNOU_legacy: (Legacy) Oregon State University Tanguay Lab 120 Hour Post-fertilization zebrafish Assay for Snout Malformation (AID 2283637). In short, it runs like this: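 Binary snout-malformation call at 120 hpf in wild-type 5D embryos, chorion removed by pronase, under static exposure from 6 hpf at 28C (0.64% DMSO). Embryos dying by 24 or 120 hpf excluded.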

Where “and” joins values, the source holds several entries; their conditions need not be identical. Equal entries are not always repeated. Records with an inconclusive call do not appear. A structure can be active in one record and inactive in another. Calls of active or inactive are those of the source. The calls were made as follows: active = hit-call score of the fitted dose curve at least 0.9, where 1 is the maximum; inconclusive = response in the unintended direction; inactive = score below 0.9.

Cellular tumor antigen p53 (Homo sapiens), sequence (P04637 whole entry, looked up): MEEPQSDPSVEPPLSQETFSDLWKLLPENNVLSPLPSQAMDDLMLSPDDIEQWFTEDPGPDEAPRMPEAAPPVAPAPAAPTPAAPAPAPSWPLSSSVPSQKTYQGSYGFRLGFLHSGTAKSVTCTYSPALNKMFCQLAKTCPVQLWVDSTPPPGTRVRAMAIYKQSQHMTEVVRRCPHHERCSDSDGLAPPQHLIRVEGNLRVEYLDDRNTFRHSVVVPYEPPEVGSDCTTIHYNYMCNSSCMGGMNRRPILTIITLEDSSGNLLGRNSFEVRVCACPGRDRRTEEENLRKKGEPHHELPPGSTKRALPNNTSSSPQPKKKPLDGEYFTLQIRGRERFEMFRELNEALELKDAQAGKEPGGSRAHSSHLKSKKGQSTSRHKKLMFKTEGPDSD

With `[Cl-].[Cl-].[Hg+2]`, the AC50 in assay [1] was 34.8 µM (active) and 7.78 µM (active) and 16.4 µM (active); in assay [2], 68.5 µM (active) and 26.1 µM (active); in assay [3], 32.1 µM (active) and 9.76 µM (active) and 12 µM (active); in [4] it was 85.2 µM (active) and 19 µM (active) and 18.5 µM (active); in [5], 4.25 µM (active); in assay [6], 3.84 µM (active). Besides, the AC50 in assay [7] was 1.05 µM (active); in [8], 3.12 µM (active); in [9], 3.86 µM (active); in assay [10] it was 3.82 µM (active); in [11], 3.87 µM (active); in [12], 3.5 µM (active). Moreover, the AC50 in assay [13] is 1.08 µM (active). The compound was called inactive in assay [2].
Take `CCCCCCCCOC(=O)c1ccc(C(=O)OCCCCCCCC)c(C(=O)OCCCCCCCC)c1`: the outcome in [1], in assay [2], in assay [14], in assay [3], in [15] and in assay [4] was inactive. For the same compound, the result in assay [16], in assay [5], in assay [6], in [9], in assay [10] and in [17] was inactive. Besides, the outcome in assay [11], in [12] and in assay [13] was inactive.
Turning to `Nc1ccc(N=Nc2ccccc2)cc1`, the compound was classed as inactive in assay [1], in assay [2], in assay [14], in [3], in assay [15] and in [4]. The result in [16], in assay [18], in assay [5], in [6], in assay [7] and in assay [8] was inactive. Moreover, the compound was classed as inactive in assay [9], in assay [17], in assay [11] and in assay [12]. For the same compound, the AC50 in [10] was 25.6 µM (active).
For the compound `ClC1=C(Cl)[C@]2(Cl)[C@H]3[C@H]([C@@H]4C=C[C@H]3C4)[C@@]1(Cl)C2(Cl)Cl`, the call in assay [1], in [2], in assay [14], in assay [15], in [4] and in [16] was inactive. Moreover, the compound was called inactive in assay [18], in assay [5], in assay [6], in [8], in assay [9] and in assay [10]. Besides, the outcome in assay [11], in [12] and in assay [13] was inactive. In assay [2], the AC50 is 46 µM (active).
As for `CN(C)c1ccc(C(=O)c2ccc(N(C)C)cc2)cc1`, the result in assay [1], in [3], in [4] and in assay [13] was inactive. The AC50 was 826 nM (active) and 1.65 µM (active) in [14]; 690 nM (active) and 351 nM (active) in [15]; 907 nM (active) and 463 nM (active) in assay [16]; 9.64 µM (active) in [18]; 25.4 µM (active) in [5]; 25.2 µM (active) in assay [6]. The AC50 was 8.23 µM (active) in assay [7]; 23.4 µM (active) in assay [8]; 12.9 µM (active) in assay [9]; 22.7 µM (active) in assay [10]; 28.4 µM (active) in assay [11]; 17.2 µM (active) in assay [12].
Regarding `c1ccc(C2CO2)cc1` (configuration not stated), the result in assay [1], in [2], in [14], in assay [15], in assay [4] and in [16] was inactive. For the same compound, the call in assay [5], in [6], in assay [7], in assay [8], in [9] and in [10] was inactive. For the same compound, the compound was classed as inactive in [17], in assay [11], in assay [12] and in assay [13].
For the compound `OCCCBr`, the compound was called inactive in assay [1], in assay [2], in assay [14], in [3], in [15] and in [4]. The outcome in assay [16], in assay [18], in [5], in [6], in assay [7] and in assay [8] was inactive. Further, the compound was classed as inactive in assay [9], in assay [10], in assay [11], in assay [12] and in assay [13].
On to `CN(C)[C@@H]1C(=O)C(C(N)=O)=C(O)[C@@]2(O)C(=O)C3=C(O)c4c(O)cccc4[C@@](C)(O)[C@H]3C[C@@H]12`, for which the outcome in [1], in assay [2], in assay [14], in [3], in assay [15] and in assay [4] was inactive. Besides, the outcome in assay [16], in [5], in assay [6], in assay [7], in [19] and in assay [8] was inactive. Besides, the compound was called inactive in assay [10], in assay [11], in assay [12] and in assay [13].
